# Laboratory results taken from PubChem BioAssay.
# Records with an inconclusive call do not appear. Calls of active or inactive are those of the source.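 Rule for the calls, unless noted: active = normalized viability below 100% at a tested concentration; inactive = the rest.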
# What was measured:
# [1] = viability loss in pontine glioma line – cell-based, SU-DIPG-XVII, MIPE5.0, CellTiter-Glo, qHTS, dose response (AID 1347060; cut-off not given, nearly all actives have AC50 up to about 26 µM;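 for AC50: cells exposed to compound for 48 hours before viability readout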); settings: CellTiter-Glo ATP luminescence
# [2] = viability loss in pontine glioma line – cell-based, SU-DIPG-IV, MIPE4.0, CellTiter-Glo, qHTS, dose response (AID 1347063; cut-off not given, nearly all actives have AC50 up to about 30 µM;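 note: compound exposure lasted 48 hours before the viability readout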); settings: CellTiter-Glo ATP luminescence
# [3] = viability loss in pontine glioma line – cell-based, SU-DIPG-XIII, MIPE5.0, CellTiter-Glo, qHTS, dose response (AID 1347064; cut-off not given, nearly all actives have AC50 up to about 23 µM;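 for AC50: cells exposed to compound for 48 hours before the viability read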); settings: CellTiter-Glo ATP luminescence
# [4] = viability loss in pontine glioma line – cell-based, SU-DIPG-XXV, MIPE5.0, CellTiter-Glo, qHTS, dose response (AID 1347065; cut-off not given, nearly all actives have AC50 up to about 26 µM;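 note: cells exposed to compound for 48 hours before ATP readout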); settings: CellTiter-Glo ATP luminescence
# [5] = growth inhibition of DIPG cells – cell-based, MIPE5.0 library, qHTS (AID 1347068; cut-off not given, nearly all actives have IC50 up to about 30 µM;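 for IC50: cells exposed to compound for 48 hours before viability readout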); settings: SU-DIPG-XXV viability
# [6] = viability loss with induced miR-34 in A549 – imaging, A549 dox-inducible miR-34, nuclei and caspase counts, primary screen (AID 1347080;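 active = compounds whose cell count with miR-34 switched on is under 0.7 times the count with it off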); settings: A549 miR-34 inducible, Hoechst nuclei count, 48 h
# [7] = compounds altering HSF1 focus formation in cells – imaging, Selleck Cancer Library (AID 1347162; in the data active = plate-normalised HSF1 focus index below about 0.46); settings: human cells, HSF1 nuclear foci imaging, at 10 µM; SSMD: measured here: HSF1 foci SSMD mean; cell count: measured here: cell number; plate-normalised HSF1 focus index: stronger effect = lower value
# [8] = MELAS cybrid and Rieske KO viability enhancers – cell-based, MELAS cybrids, Rieske KO mouse fibroblasts, CellTiter-Glo, primary screen (AID 1508586;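 active = mean z-score across replicates of 1.96 or higher in either the MELAS or the Rieske mutant cell line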;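 note: z relative to plate mean and SD of compound and empty wells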); settings: low glucose
# [9] = drug combination growth inhibition, ovarian cancer – cell-based, oncology-focused library, rucaparib conditional, profiling panel (AID 1508598); settings: patient-derived ovarian cancer cells, CellTiter-Glo viability, 144 h, stronger effect = lower value
# [10] = growth inhibition of DIPG cells – cell-based, MIPE4.0 library, CellTiter-Glo luminescence, qHTS (AID 1347066; cut-off not given, nearly all actives have AC50 up to about 30 µM;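 note: cells exposed to compound for 48 hours before readout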); settings: SU-DIPG-VI viability, CellTiter-Glo ATP luminescence
# [11] = JHH-DIPG-1 glioma cell viability, MIPE5.0 library, CellTiter-Glo luminescence, qHTS (AID 1347067; cut-off not given, nearly all actives have AC50 up to about 26 µM;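 note: cells exposed to compound for 48 hours before readout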); settings: JHH-DIPG-1 glioma viability, CellTiter-Glo ATP luminescence
# [12] = P. berghei load reduction in hepatocytes – cell-based, HepG2, luciferase luminescence, HepG2 viability, primary screen (AID 624349; in the data active = parasite load remaining mostly below about 12%, no sharp cut-off; inactive = mostly above about 10%;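 note: 100% = mean of DMSO negative control wells on the same plate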); settings: P. berghei liver stage in HepG2, luciferase luminescence, concentration not given here; parasite load remaining: stronger effect = lower value; viability: measured here: HepG2 viability without parasites
# [13] = stronger effect = lower value, cell number ratio, induced over uninduced
# [14] = measured here: relative caspase fold change +Dox/-Dox
# [15] = measured here: total cells with miR-34 induction, stronger effect = lower value
# [16] = measured here: total cells without miR-34 induction
# [17] = MELAS cybrid survival, CellTiter-Glo 48 h, stronger effect = higher value
# [18] = Rieske KO mouse fibroblast survival, CellTiter-Glo 72 h
# [19] = at 0.000305 µM, OCI-C5x cells, with rucaparib 10 µM, 100% = cells with rucaparib alone
# [20] = at 0.000305 µM, OCI-C5x cells, without rucaparib
# [21] = at 0.000305 µM, OCI-P5x cells, with rucaparib 20 µM, 100% = cells with rucaparib alone
# [22] = at 0.000305 µM, OCI-P5x cells, without rucaparib
# [23] = at 0.00122 µM, OCI-C5x cells, with rucaparib 10 µM, 100% = cells with rucaparib alone
# [24] = at 0.00122 µM, OCI-C5x cells, without rucaparib
# [25] = at 0.00122 µM, OCI-P5x cells, with rucaparib 20 µM, 100% = cells with rucaparib alone
# [26] = at 0.00122 µM, OCI-P5x cells, without rucaparib
# [27] = at 0.00488 µM, OCI-C5x cells, with rucaparib 10 µM, 100% = cells with rucaparib alone
# [28] = at 0.00488 µM, OCI-C5x cells, without rucaparib
# [29] = at 0.00488 µM, OCI-P5x cells, with rucaparib 20 µM, 100% = cells with rucaparib alone
# [30] = at 0.00488 µM, OCI-P5x cells, without rucaparib
# [31] = at 0.0195 µM, OCI-C5x cells, with rucaparib 10 µM, 100% = cells with rucaparib alone
# [32] = at 0.0195 µM, OCI-C5x cells, without rucaparib
# [33] = at 0.0195 µM, OCI-P5x cells, with rucaparib 20 µM, 100% = cells with rucaparib alone
# [34] = at 0.0195 µM, OCI-P5x cells, without rucaparib
# [35] = at 0.0781 µM, OCI-C5x cells, with rucaparib 10 µM, 100% = cells with rucaparib alone
# [36] = at 0.0781 µM, OCI-C5x cells, without rucaparib
# [37] = at 0.0781 µM, OCI-P5x cells, with rucaparib 20 µM, 100% = cells with rucaparib alone
# [38] = at 0.0781 µM, OCI-P5x cells, without rucaparib
# [39] = at 0.313 µM, OCI-C5x cells, with rucaparib 10 µM, 100% = cells with rucaparib alone
# [40] = at 0.313 µM, OCI-C5x cells, without rucaparib
# [41] = at 0.313 µM, OCI-P5x cells, with rucaparib 20 µM, 100% = cells with rucaparib alone
# [42] = at 0.313 µM, OCI-P5x cells, without rucaparib
# [43] = at 1.25 µM, OCI-C5x cells, with rucaparib 10 µM, 100% = cells with rucaparib alone
# [44] = at 1.25 µM, OCI-C5x cells, without rucaparib
# [45] = at 1.25 µM, OCI-P5x cells, with rucaparib 20 µM, 100% = cells with rucaparib alone
# [46] = at 1.25 µM, OCI-P5x cells, without rucaparib
# [47] = at 5 µM, OCI-C5x cells, with rucaparib 10 µM, 100% = cells with rucaparib alone
# [48] = at 5 µM, OCI-C5x cells, without rucaparib
# [49] = at 5 µM, OCI-P5x cells, with rucaparib 20 µM, 100% = cells with rucaparib alone
# [50] = at 5 µM, OCI-P5x cells, without rucaparib
smiles,measurement,setting,value
CS(=O)(=O)N1CCc2c(-c3cnc(N)nc3)nc(N3CCOCC3)nc21,AC50,[1],1.86 µM (active)
same,AC50,[2],0.148 µM (active)
same,AC50,[3],1.18 µM (active)
same,AC50,[4],0.525 µM (active)
same,IC50,[5],0.934 µM (active)
same,fold change,[6]; [13],0.998 (inactive)
same,fold change,[6]; [14],0.485
same,cell count,[6]; [15],3180
same,cell count,[6]; [16],3180
same,SSMD,[7],-3.29
same,cell count,[7],7210
same,plate-normalised HSF1 focus index,[7],0.883 (inactive)
same,z-score,[8]; [17],3.23 (active)
same,z-score,[8]; [18],-1.3
same,viability,[9]; [19],100% (inactive)
same,viability,[9]; [20],117% (inactive)
same,viability,[9]; [21],117% (inactive)
same,viability,[9]; [22],109% (inactive)
same,viability,[9]; [23],103% (inactive)
same,viability,[9]; [24],117% (inactive)
same,viability,[9]; [25],115% (inactive)
same,viability,[9]; [26],111% (inactive)
same,viability,[9]; [27],96.5% (active)
same,viability,[9]; [28],111% (inactive)
same,viability,[9]; [29],113% (inactive)
same,viability,[9]; [30],112% (inactive)
same,viability,[9]; [31],106% (inactive)
same,viability,[9]; [32],125% (inactive)
same,viability,[9]; [33],115% (inactive)
same,viability,[9]; [34],111% (inactive)
same,viability,[9]; [35],87.7% (active)
same,viability,[9]; [36],115% (inactive)
same,viability,[9]; [37],112% (inactive)
same,viability,[9]; [38],110% (inactive)
same,viability,[9]; [39],91.8% (active)
same,viability,[9]; [40],105% (inactive)
same,viability,[9]; [41],109% (inactive)
same,viability,[9]; [42],107% (inactive)
same,viability,[9]; [43],75.9% (active)
same,viability,[9]; [44],118% (inactive)
same,viability,[9]; [45],66.8% (active)
same,viability,[9]; [46],97% (active)
same,viability,[9]; [47],39.2% (active)
same,viability,[9]; [48],56% (active)
same,viability,[9]; [49],16% (active)
same,viability,[9]; [50],16.9% (active)
CNc1nc(Nc2ccc(C(=O)N3CCOCC3)cc2OC)ncc1Cl,outcome,[1],inactive
same,outcome,[2],inactive
same,outcome,[3],inactive
same,outcome,[10],inactive
same,outcome,[5],inactive
O=C(Nc1ccc(OC(F)(F)Cl)cc1)c1cnc(N2CC[C@@H](O)C2)c(-c2ccn[nH]2)c1,AC50,[1],23.5 µM (active)
same,outcome,[3],inactive
CCn1c(=O)c(-c2ccn[nH]2)cc2c(C)nc(N)nc21,AC50,[1],7.42 µM (active)
same,AC50,[3],5.9 µM (active)
same,AC50,[4],4.17 µM (active)
Clc1ccc2ncc(-c3cccc(NC4CNC4)n3)n2c1,outcome,[1],inactive
same,AC50,[2],26.4 µM (active)
same,outcome,[11],inactive
same,outcome,[5],inactive
c1ccc(-c2cc(CCC3CCNCC3)c3ccccc3n2)cc1,AC50,[1],23.5 µM (active)
same,AC50,[3],23.5 µM (active)
same,AC50,[4],23.5 µM (active)
CO[C@@H]1[C@@H](O)[C@H](O)[C@@H](n2c3c(Cl)cccc3c3c4c(c5c6cccc(Cl)c6[nH]c5c32)C(=O)NC4=O)O[C@H]1CO,AC50,[1],0.105 µM (active)
same,AC50,[2],0.209 µM (active)
same,AC50,[11],2.63 µM (active)
same,outcome,[5],inactive
CNC(=O)c1cc(COc2nnc(Nc3ccc(Cl)cc3)c3ccoc23)ccn1,AC50,[1],16.6 µM (active)
same,AC50,[2],20.9 µM (active)
same,AC50,[11],5.9 µM (active)
same,fold change,[6]; [13],0.883 (inactive)
same,fold change,[6]; [14],0.896
same,cell count,[6]; [15],5140
same,cell count,[6]; [16],5820
same,SSMD,[7],-14.1
same,cell count,[7],4310
same,plate-normalised HSF1 focus index,[7],0.266 (active)
same,z-score,[8]; [17],-0.151 (inactive)
same,z-score,[8]; [18],0.512
same,viability,[9]; [19],113% (inactive)
same,viability,[9]; [20],111% (inactive)
same,viability,[9]; [21],105% (inactive)
same,viability,[9]; [22],114% (inactive)
same,viability,[9]; [23],109% (inactive)
same,viability,[9]; [24],117% (inactive)
same,viability,[9]; [25],102% (inactive)
same,viability,[9]; [26],109% (inactive)
same,viability,[9]; [27],108% (inactive)
same,viability,[9]; [28],113% (inactive)
same,viability,[9]; [29],102% (inactive)
same,viability,[9]; [30],108% (inactive)
same,viability,[9]; [31],105% (inactive)
same,viability,[9]; [32],105% (inactive)
same,viability,[9]; [33],104% (inactive)
same,viability,[9]; [34],109% (inactive)
same,viability,[9]; [35],109% (inactive)
same,viability,[9]; [36],110% (inactive)
same,viability,[9]; [37],101% (inactive)
same,viability,[9]; [38],109% (inactive)
same,viability,[9]; [39],108% (inactive)
same,viability,[9]; [40],113% (inactive)
same,viability,[9]; [41],103% (inactive)
same,viability,[9]; [42],111% (inactive)
same,viability,[9]; [43],106% (inactive)
same,viability,[9]; [44],114% (inactive)
same,viability,[9]; [45],98.5% (active)
same,viability,[9]; [46],108% (inactive)
same,viability,[9]; [47],114% (inactive)
same,viability,[9]; [48],128% (inactive)
same,viability,[9]; [49],103% (inactive)
same,viability,[9]; [50],109% (inactive)
Nc1cccc(-c2cc3c(Oc4cccc(O)c4)ncnc3[nH]2)c1,parasite load remaining,[12],28.2% (inactive)
same,viability,[12],64.3%
same,AC50,[1],1.66 µM (active)
same,AC50,[2],11.8 µM (active)
same,AC50,[3],4.68 µM (active)
same,AC50,[4],5.25 µM (active)
same,IC50,[5],8.33 µM (active)
same,fold change,[6]; [13],1.45 (inactive)
same,fold change,[6]; [14],0.507
same,cell count,[6]; [15],1790
same,cell count,[6]; [16],1240
same,z-score,[8]; [17],0.0499 (inactive)
same,z-score,[8]; [18],-2.88
CC[C@H](CC#N)OC(=O)N[C@@H](C)c1cccc(NC(=O)Nc2ccc(-c3cnco3)c(OC)c2)c1,AC50,[1],0.525 µM (active)
same,AC50,[2],1.32 µM (active)
same,AC50,[4],0.468 µM (active)
same,AC50,[11],2.63 µM (active)
same,IC50,[5],14.8 µM (active)
CCCc1cc(C)[nH]c(=O)c1CNC(=O)c1cc(-c2ccnc(N3CCN(C)CC3)c2)cc2c1cnn2C(C)C,outcome,[1],inactive
same,outcome,[3],inactive
same,outcome,[4],inactive
OCCn1cc(-c2ccc3c(c2)CC/C3=N\O)c(-c2ccncc2)n1,AC50,[1],14.8 µM (active)
same,outcome,[2],inactive
same,outcome,[5],inactive
same,SSMD,[7],1.73
same,cell count,[7],6750
same,plate-normalised HSF1 focus index,[7],1.09 (inactive)
N#Cc1c(N)nc(N)nc1N[C@H](c1nc2c(F)ccc(Cl)c2c(=O)n1-c1cccnc1)C1CC1,AC50,[1],18.6 µM (active)
same,AC50,[3],13.2 µM (active)
same,AC50,[4],11.8 µM (active)
